# Among all 5,500 compounds or so, about 2,000 (36%) were called active. Inconclusive results (about 18%) are left out. This is one part of the list. A number with no mark means an inactive call. Rule as the data show it: active = normalized growth mostly below about 0.91 (no sharp cut-off); inconclusive = no clear call, values can overlap the other calls; inactive = mostly above about 0.92.
# Experiment: chemical genetic growth profiling, strain panel (AID 1159580);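 also: tested at 20 µM; growth read once vehicle control cultures reached saturation at 30 °C; 1 = growth at the plate median or of vehicle wells; lower values mean less growth of the strain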
# Conditions: growth OD
structure (smiles),measurement,setting,value
C/C=C(/C(=C/C)c1ccc(O)cc1)c1ccc(O)cc1,normalized growth,"S. cerevisiae deletion strains, locus YKL009W, strain mrt4, active compounds read low",0.81 (active)
same,normalized growth,"S. cerevisiae deletion strains, locus YKL068W, active compounds read low",0.961
same,normalized growth,"S. cerevisiae deletion strains, locus YKL085W, strain MDH1 (second series), active compounds read low",0.764 (active)
same,normalized growth,"S. cerevisiae deletion strains, locus YKL085W, strain MDH1, active compounds read low",0.764 (active)
same,normalized growth,"S. cerevisiae deletion strains, locus YKL160W, strain elf1, active compounds read low",0.947
same,normalized growth,"S. cerevisiae deletion strains, locus YKL190W, strain CNB1, active compounds read low",0.976
same,normalized growth,"S. cerevisiae deletion strains, locus YKR001C, strain vps1, active compounds read low",0.531 (active)
same,normalized growth,"S. cerevisiae deletion strains, locus YKR026C, strain gcn3, active compounds read low",0.986
same,normalized growth,"S. cerevisiae deletion strains, locus YKR091W, strain srl3, active compounds read low",0.995
same,normalized growth,"S. cerevisiae deletion strains, locus YLL001W, strain dnm1, active compounds read low",0.948
same,normalized growth,"S. cerevisiae deletion strains, locus YLL026W, active compounds read low",0.969
same,normalized growth,"S. cerevisiae deletion strains, locus YLL041C, strain sdh2, active compounds read low",0.965
same,normalized growth,"S. cerevisiae deletion strains, locus YLR027C, strain aat2, active compounds read low",0.959
same,normalized growth,"S. cerevisiae deletion strains, locus YLR039C, strain RIC1, active compounds read low",0.368 (active)
same,normalized growth,"S. cerevisiae deletion strains, locus YLR058C, strain SHM2, active compounds read low",0.759 (active)
same,normalized growth,"S. cerevisiae deletion strains, locus YLR102C, strain apc9, active compounds read low",0.991
same,normalized growth,"S. cerevisiae deletion strains, locus YLR113W, strain HOG1, active compounds read low",0.985
same,normalized growth,"S. cerevisiae deletion strains, locus YLR221C, strain rsa3, active compounds read low",0.982
same,normalized growth,"S. cerevisiae deletion strains, locus YLR258W, strain gsy2, active compounds read low",0.996
same,normalized growth,"S. cerevisiae deletion strains, locus YLR262C, strain YPT6 (second series), active compounds read low",0.659 (active)
same,normalized growth,"S. cerevisiae deletion strains, locus YLR262C, strain YPT6, active compounds read low",0.292 (active)
same,normalized growth,"S. cerevisiae deletion strains, locus YLR268W, strain sec22, active compounds read low",0.866 (active)
same,normalized growth,"S. cerevisiae deletion strains, locus YLR320W, strain mms22, active compounds read low",0.978
same,normalized growth,"S. cerevisiae deletion strains, locus YLR330W, strain CHS5, active compounds read low",0.724 (active)
same,normalized growth,"S. cerevisiae deletion strains, locus YLR342W, strain FKS1 (second series), active compounds read low",0.683 (active)
same,normalized growth,"S. cerevisiae deletion strains, locus YLR342W, strain FKS1, active compounds read low",0.943
same,normalized growth,"S. cerevisiae deletion strains, locus YLR357W, strain rsc2, active compounds read low",0.989
same,normalized growth,"S. cerevisiae deletion strains, locus YLR370C, strain arc18, active compounds read low",1
same,normalized growth,"S. cerevisiae deletion strains, locus YLR371W, strain rom2, active compounds read low",0.453 (active)
same,normalized growth,"S. cerevisiae deletion strains, locus YLR384C, strain iki3, active compounds read low",0.983
same,normalized growth,"S. cerevisiae deletion strains, locus YLR418C, strain cdc73, active compounds read low",0.542 (active)
same,normalized growth,"S. cerevisiae deletion strains, locus YML016C, strain PPZ1, active compounds read low",0.914 (active)
same,normalized growth,"S. cerevisiae deletion strains, locus YML032C, strain rad52, active compounds read low",0.691 (active)
same,normalized growth,"S. cerevisiae deletion strains, locus YML120C, strain ndi1, active compounds read low",0.909 (active)
same,normalized growth,"S. cerevisiae deletion strains, locus YML124C, strain tub3, active compounds read low",0.971
same,normalized growth,"S. cerevisiae deletion strains, locus YMR058W, strain fet3, active compounds read low",0.932
same,normalized growth,"S. cerevisiae deletion strains, locus YMR078C, strain ctf18, active compounds read low",0.979
same,normalized growth,"S. cerevisiae deletion strains, locus YMR125W, strain sto1, active compounds read low",0.924
same,normalized growth,"S. cerevisiae deletion strains, locus YMR129W, active compounds read low",0.986
same,normalized growth,"S. cerevisiae deletion strains, locus YMR205C, strain PFK2, active compounds read low",0.958
same,normalized growth,"S. cerevisiae deletion strains, locus YMR223W, strain ubp8, active compounds read low",0.745 (active)
same,normalized growth,"S. cerevisiae deletion strains, locus YMR231W, strain pep5, active compounds read low",0.975
same,normalized growth,"S. cerevisiae deletion strains, locus YMR263W, strain SAP30, active compounds read low",0.851 (active)
same,normalized growth,"S. cerevisiae deletion strains, locus YMR307W, strain GAS1, active compounds read low",0.336 (active)
same,normalized growth,"S. cerevisiae deletion strains, locus YNL067W, strain RPL9B, active compounds read low",0.863 (active)
same,normalized growth,"S. cerevisiae deletion strains, locus YNL071W, strain lat1, active compounds read low",0.906 (active)
same,normalized growth,"S. cerevisiae deletion strains, locus YNL183C, strain NPR1, active compounds read low",0.971
same,normalized growth,"S. cerevisiae deletion strains, locus YNL209W, strain ssb2, active compounds read low",1
same,normalized growth,"S. cerevisiae deletion strains, locus YNL233W, strain BNI4, active compounds read low",0.76 (active)
same,normalized growth,"S. cerevisiae deletion strains, locus YNL248C, strain rpa49, active compounds read low",0.951
same,normalized growth,"S. cerevisiae deletion strains, locus YNL250W, strain rad50, active compounds read low",0.871 (active)
same,normalized growth,"S. cerevisiae deletion strains, locus YNL271C, strain bni1, active compounds read low",0.899 (active)
same,normalized growth,"S. cerevisiae deletion strains, locus YNL298W, strain CLA4, active compounds read low",0.629 (active)
same,normalized growth,"S. cerevisiae deletion strains, locus YNL307C, strain MCK1, active compounds read low",0.707 (active)
same,normalized growth,"S. cerevisiae deletion strains, locus YNL322C, strain KRE1 (second series), active compounds read low",0.985
same,normalized growth,"S. cerevisiae deletion strains, locus YNR049C, strain mso1, active compounds read low",0.99
same,normalized growth,"S. cerevisiae deletion strains, locus YNR052C, strain pop2, active compounds read low",0.383 (active)
same,normalized growth,"S. cerevisiae deletion strains, locus YOL006C, strain TOP1, active compounds read low",0.456 (active)
same,normalized growth,"S. cerevisiae deletion strains, locus YOL012C, strain htz1",1.01
same,normalized growth,"S. cerevisiae deletion strains, locus YOL147C, strain pex11, active compounds read low",0.839 (active)
same,normalized growth,"S. cerevisiae deletion strains, locus YOR001W, strain rrp6, active compounds read low",0.967
same,normalized growth,"S. cerevisiae deletion strains, locus YOR061W, strain CKA2, active compounds read low",0.879 (active)
same,normalized growth,"S. cerevisiae deletion strains, locus YOR069W, strain VPS5, active compounds read low",0.896 (active)
same,normalized growth,"S. cerevisiae deletion strains, locus YOR070C, strain gyp1, active compounds read low",0.989
same,normalized growth,"S. cerevisiae deletion strains, locus YOR080W, strain dia2, active compounds read low",0.97
same,normalized growth,"S. cerevisiae deletion strains, locus YOR083W, strain WHI5, active compounds read low",0.929
same,normalized growth,"S. cerevisiae deletion strains, locus YOR106W, strain vam3, active compounds read low",0.914
same,normalized growth,"S. cerevisiae deletion strains, locus YOR136W, strain idh2, active compounds read low",0.938
same,normalized growth,"S. cerevisiae deletion strains, locus YOR144C, strain elg1, active compounds read low",0.86 (active)
same,normalized growth,"S. cerevisiae deletion strains, locus YOR184W, strain ser1, active compounds read low",0.609 (active)
same,normalized growth,"S. cerevisiae deletion strains, locus YOR231W, strain MKK1, active compounds read low",0.964
same,normalized growth,"S. cerevisiae deletion strains, locus YOR265W, strain rbl2, active compounds read low",0.976
same,normalized growth,"S. cerevisiae deletion strains, locus YOR270C, strain vph1, active compounds read low",0.911
same,normalized growth,"S. cerevisiae deletion strains, locus YOR290C, strain snf2, active compounds read low",0.971
same,normalized growth,"S. cerevisiae deletion strains, locus YOR316C, strain cot1, active compounds read low",0.993
same,normalized growth,"S. cerevisiae deletion strains, locus YPL051W, strain arl3, active compounds read low",0.956
same,normalized growth,"S. cerevisiae deletion strains, locus YPL078C, strain atp4, active compounds read low",0.901
same,normalized growth,"S. cerevisiae deletion strains, locus YPL106C, strain sse1, active compounds read low",0.975
same,normalized growth,"S. cerevisiae deletion strains, locus YPL240C, strain hsp82, active compounds read low",0.981
same,normalized growth,"S. cerevisiae deletion strains, locus YPL241C, strain CIN2, active compounds read low",0.988
same,normalized growth,"S. cerevisiae deletion strains, locus YPL256C, strain CLN2, active compounds read low",0.992
same,normalized growth,"S. cerevisiae deletion strains, locus YPR119W, strain clb2, active compounds read low",0.981
same,normalized growth,"S. cerevisiae deletion strains, locus YPR141C, strain kar3, active compounds read low",0.978
same,normalized growth,"S. cerevisiae deletion strains, locus YPR163C, strain tif3, active compounds read low",0.91 (active)
same,normalized growth,"S. cerevisiae deletion strains, locus YPR167C, strain met16, active compounds read low",0.854 (active)
same,normalized growth,"S. cerevisiae deletion strains, strain wtn01, active compounds read low",0.837 (active)
same,normalized growth,"S. cerevisiae strains, strain wild type, active compounds read low",0.877 (active)
